Measurements: PubChem BioAssay AID1878 (Sanford-Burnham Center for Chemical Genomics, 2009)
Among all 1,000 compounds or so, about 200 (20%) were called active. Cut-off read from the data, not from the text of the source: active = inhibition above about 55%; inactive = the rest. A selection follows. Potency and affinity values are given separately.

molecular target: Dual specificity protein phosphatase 3 (Homo sapiens) (UniProt P51452); assay: VHR1 phosphatase inhibitors, biochemical (AID 1878); settings: recombinant VHR phosphatase, fluorogenic substrate; at 13.3 µM; hits give high values
Sequence (P51452 whole entry, looked up): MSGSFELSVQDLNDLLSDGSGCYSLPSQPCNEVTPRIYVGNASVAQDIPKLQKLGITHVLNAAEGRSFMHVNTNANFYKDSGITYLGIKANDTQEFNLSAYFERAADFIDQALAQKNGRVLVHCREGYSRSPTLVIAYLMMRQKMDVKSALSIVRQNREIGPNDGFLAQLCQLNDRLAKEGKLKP

Row | SMILES | inhibition
1 | CCCCNC(=O)CCc1c(C)nc2c(c(C)nn2-c2ccccc2)c1C | -6.7% (inactive)
2 | CCOC(=O)c1ccc(NC(=O)CCS(=O)(=O)Cc2ccccc2)cc1 | 11.4% (inactive)
3 | CCN1CCN(CCCNC(=O)CNC(=O)c2nn(-c3ccc(OC)cc3OC)c(=O)c3ccccc23)CC1 | 38.3% (inactive)
4 | CC(Oc1ccc2ccc(=O)oc2c1)C(=O)NC1CC(C)(C)NC(C)(C)C1 (stereo not given) | -2.5% (inactive)
5 | CN(C)c1ccc(N2C(=NC(=O)C3CCCO3)SC3CS(=O)(=O)CC32)cc1 (stereo not given) | 10.7% (inactive)
6 | CC(Cc1ccccc1)N1C(=O)c2ccccc2C1=O (stereo not given) | -2.4% (inactive)
7 | CCn1c(C)c(C)c2cc(C(=O)NCCCN3CCCCC3C)ccc21 (stereo not given) | -4.1% (inactive)
8 | CCCCN(Cc1ccco1)C(=O)C1CCCN(c2ncnc3c2nc2n3CCCCC2)C1 (stereo not given) | -4.3% (inactive)
9 | CCOC(=O)c1ccc(NC(=O)CSc2nnc(CNC(=O)c3ccco3)o2)cc1 | 28.4% (inactive)
10 | O=C(CNS(=O)(=O)c1cccc(Br)c1)NCC1CCCCC1 | 11.2% (inactive)
11 | CCCCn1c(N)c(N(CCOC)C(=O)c2cc(S(=O)(=O)N3CCCCC3)ccc2Cl)c(=O)[nH]c1=O | -7.9% (inactive)
12 | CC1CCCCN1CCCNC(=O)CN1C(=O)c2cccnc2Oc2ccc(Cl)cc21 (stereo not given) | -4.5% (inactive)
13 | COc1ccc(Cc2nnc(NC(=O)c3ccco3)s2)cc1 | -10% (inactive)
14 | O=C(Nc1ccc(-n2nncc2-c2ccco2)cc1)c1cc2ccccc2oc1=O | 96.1% (active)
15 | O=C(N/N=C/c1ccncc1)c1cccc(S(=O)(=O)Nc2ccc(Cl)cc2)c1 | 98.9% (active)
16 | Nc1nn2c(-c3ccccc3)cc(=O)[nH]c2c1N=Nc1ccc(Br)cc1 | 81.7% (active)
17 | Cc1cc(C)c(S(=O)(=O)Nc2ccc(N(C)C)cc2)c(C)c1-n1cnnn1 | -1.2% (inactive)
18 | O=C(CSc1n[nH]c(-c2ccccc2O)n1)NC1CCCCC1 | 2.6% (inactive)
19 | CNC1(C(N)=O)CCNCC1 | -8.1% (inactive)
20 | Cc1cc(C)cc(NS(=O)(=O)c2ccc(-c3cnc(C4CC4)o3)cc2)c1 | 13% (inactive)
21 | COc1ccc(S(=O)(=O)N2CCCOC2CNC(=O)C(=O)NC2CCCC2)cc1 (stereo not given) | -10.2% (inactive)
22 | CC(Cc1n[nH]c(=S)n1N)c1ccccc1 (stereo not given) | -2.8% (inactive)
23 | Nc1ncc(Br)cc1S(=O)(=O)NCCC(=O)NCc1ccc(F)cc1 | 4.1% (inactive)
24 | CN(C)C(CNC1CC(C)(C)NC(C)(C)C1)c1cccc(F)c1 (stereo not given) | 12.5% (inactive)
25 | NC(=O)C(c1ccc(F)cc1)c1ccc(C(=O)c2ccccc2)cc1 (stereo not given) | 18.3% (inactive)
